The whole screen tested about 50,000 compounds, of which about 800 (1.6%) showed an effect of 50% or more. The sample as a whole holds a higher share of strong results than the screen did.
The compounds below were run against Bcl-2-like protein 10 (Homo sapiens) (UniProt Q9HD36) (assay: TR3 peptide-Bcl-B binding displacers, biochemical primary FP assay, phenotype converters (AID 1240;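 note: 0% = Bcl-B with tracer peptide and DMSO and 100% = tracer peptide lacking Bcl-B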)). Settings: GST-Bcl-B / FITC-TR3 peptide fluorescence polarization; stronger effect = higher value; compound at 3.75 mg/L.
Bcl-2-like protein 10 (Homo sapiens), sequence (Q9HD36 whole entry, looked up): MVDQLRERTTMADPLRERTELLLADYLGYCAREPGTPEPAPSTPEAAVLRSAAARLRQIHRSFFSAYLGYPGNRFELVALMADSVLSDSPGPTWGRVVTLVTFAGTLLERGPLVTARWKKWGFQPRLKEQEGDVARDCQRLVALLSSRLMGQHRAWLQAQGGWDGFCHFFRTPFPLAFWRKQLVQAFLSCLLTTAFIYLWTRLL
For `CN1C(=O)NC(=O)/C(=C\c2cc(Cl)c(OCC(=O)O)c(Cl)c2)C1=O`, the displacement was -3.5%. Work on `O=C(CSc1nnnn1-c1ccccc1)Nc1ccccc1[N+](=O)[O-]` yielded a displacement of 1.7%. With `COC(=O)c1ccc(NC(=O)CC2Nc3ccccc3NC2=O)cc1` (stereo unspecified) the displacement was 108%. With `Nc1nnc(SCC(=O)N2c3ccccc3Sc3ccccc32)s1` the displacement was -2%. For `COC(=O)C1=C(C)N(c2ccc(C)c(C)c2)/C(=C\c2ccc(OCC(=O)Nc3ccccc3OC)cc2)C1=O`, the displacement was 68%. `Cc1ccc([N+](=O)[O-])cc1-c1ccc(/C=C2\C(=O)NC(=O)N(c3ccc(Cl)cc3)C2=O)o1` showed a displacement of 6.8%. Compound `Cc1cc(Nc2ccccc2)nn1C(=O)c1ccc(Cl)cc1` has a displacement of -10.9%. `COc1ccc(Cl)cc1NC(=O)C1=C(C)NC(=O)NC1c1cccc2ccccc12` (stereo unspecified) was tested, and the displacement was 15.4%. `CC(=O)C1=C(O)C(=O)N(CCN2CCNCC2)C1c1cccc(F)c1` (stereo unspecified) was tested, and the displacement was -17.2%. For `Cc1ccc(-n2nc3cc(C)c(NC(=O)c4cccc(Cl)c4)cc3n2)cc1`, the displacement was -4.2%. `Cc1[nH]c2ccccc2c1/C=C/c1nc2ccccc2c(=O)n1Cc1ccccc1` showed a displacement of -5.8%. Compound `Oc1c(Br)cc2oc3c(c2c1/C=N/c1ncn[nH]1)CCCC3` has a displacement of 8.5%. In the case of `O=C1CC(c2ccccc2)CC(O)=C1C=NCc1ccc2c(c1)OCO2` (stereo unspecified), the displacement is reported as -2.5%. `CCOC(=O)c1c(NC(=O)c2cc(Cl)ccc2[N+](=O)[O-])sc(C(=O)N(CC)CC)c1C` showed a displacement of -1.1%. Work on `CCc1cc2c(=O)c(-c3nc4ccccc4s3)coc2c(CN2CCOCC2)c1O` yielded a displacement of 1%. With `CCOC(=O)c1c(NC(C)=O)sc2cc(C(C)(C)C)ccc12` the displacement was -4.1%. With `NC(=O)c1ccc(Sc2nc3ccccc3s2)c([N+](=O)[O-])c1` the displacement was 1.4%. With `CCOC(=O)c1c(NC(=O)c2ccc(Cl)cc2Cl)sc(C)c1C` the displacement was 6.1%. With `COC(=O)c1c(NC(=O)Nc2ccc(Cl)c(Cl)c2)sc2c1CCC2` the displacement was 11.8%. For `COc1ccc(/C=C/C(=O)c2ccc([N+](=O)[O-])cc2)cc1`, the displacement was 105%. With `Cc1[nH]c2ccccc2c1/C=N/NC(=O)c1cccc([N+](=O)[O-])c1` the displacement was 0.7%. Compound `O=C1NC(=Nc2ccc(Br)cc2)S/C1=C\c1ccc(O)cc1` has a displacement of 10%. In the case of `COc1cc(/C=c2\sc3nc4ccccc4n3c2=O)cc(I)c1OCC(=O)O`, the displacement is reported as -4.2%. With `O=C(CCN1C(=O)/C(=C/c2cccs2)SC1=S)Nc1cccc(F)c1` the displacement was -21.4%. Compound `Cc1ccc2oc(-c3cc(N)ccc3O)nc2c1` has a displacement of 5.4%. Work on `COc1ccc(N2C(=O)NC(=O)/C(=C/c3cn(CCOc4ccccc4OC)c4ccccc34)C2=O)cc1` yielded a displacement of 87.6%. `Cc1ccc2nc(/C(C#N)=C/c3cc(Br)ccc3OCc3ccccc3)[nH]c2c1` gave a displacement of -2.3%. For `COc1cc(/C=C2/C(=O)NC(=O)N(c3ccc(C)cc3)C2=O)ccc1OCCOc1ccc([N+](=O)[O-])cc1`, the displacement was 10.8%. For `O=c1oc2c(CN3CCOCC3)c(O)ccc2cc1-c1nc2ccccc2[nH]1`, the displacement was 139%. Work on `COC(=O)c1c(NC(=O)c2ccco2)sc2c1CCC2` yielded a displacement of 91.1%. In the case of `CCC(=O)Nc1ccc(NC(=O)/C=C/c2ccc(-c3ccc(Cl)cc3Cl)o2)cc1`, the displacement is reported as -14.5%. In the case of `O=C(Nc1ccc(Cl)c(Cl)c1)C(c1ccccc1)c1ccccc1`, the displacement is reported as 15.4%. For `O=[N+]([O-])c1ccc(-n2ncnc2-c2ccc(F)cc2)cc1`, the displacement was 10.5%. For `Cc1csc(/C(C#N)=C/c2sccc2C)n1`, the displacement was -12%. `Cc1ccccc1C(=O)O/N=C(\N)c1cccc([N+](=O)[O-])c1` gave a displacement of -7.1%. `COc1ccc(/C=C2/SC(=S)N(Cc3ccccc3)C2=O)cc1OC` showed a displacement of 16.1%. In the case of `CCOC(=O)C1=C(O)/C(=C/c2ccc([N+](=O)[O-])cc2)SC1=Nc1ccc(C)cc1`, the displacement is reported as -3.1%. Compound `Cc1ccc(C2C(C(=O)c3cccs3)=C(O)C(=O)N2c2nncs2)cc1` (stereo unspecified) has a displacement of 121%. Work on `C=CCNC(=O)C1CC(=O)N(c2ccc(C)cc2)C1` (stereo unspecified) yielded a displacement of -7.4%. In the case of `O=C(NCc1cccnc1)c1cccc(S(=O)(=O)N2CCCCC2)c1`, the displacement is reported as 2.2%. In the case of `O=C(/C=C/c1ccccc1)C1=C(O)C(=O)N(c2ccccc2)C1c1ccccc1F` (stereo unspecified), the displacement is reported as 2%. Work on `Cc1ccc(-c2nc(N/N=C/c3ccccc3O)c3ccccc3n2)cc1` yielded a displacement of 76.2%. In the case of `O=C(COc1ccc([N+](=O)[O-])cc1)Nc1cc(C(F)(F)F)cc(C(F)(F)F)c1`, the displacement is reported as -2.6%. Work on `O=C(Nc1cccc(Oc2ccc3c(c2)C(=O)N(c2ccccc2)C3=O)c1)c1cccc([N+](=O)[O-])c1` yielded a displacement of 12.7%. `Cn1c(-n2c(CCCN3C(=O)c4ccccc4C3=O)nc3ccccc3c2=O)nc2ccccc21` gave a displacement of 35.4%. `COc1ccc(C2=C/C(=C/c3ccccc3OC)C(=O)O2)cc1` showed a displacement of 85.1%. Work on `O=C(O)CCCN1C(=O)/C(=C\c2ccc(-c3cccc([N+](=O)[O-])c3)o2)SC1=S` yielded a displacement of 59%. `COc1ccc(C2CC(=O)C3=C(C2)Nc2ccccc2NC3c2cccc3ccccc23)cc1OC` (stereo unspecified) gave a displacement of 1.8%. `COc1cccc(OCCOc2cccc(/C=c3\sc4nc5ccccc5n4c3=O)c2)c1` gave a displacement of 4.4%. `COc1cc(C(=O)c2cc(Br)ccc2NC(=O)COc2ccccc2)cc(OC)c1OC` showed a displacement of 57.3%. `O=C(Nc1ccc(F)c(Cl)c1)c1cc([N+](=O)[O-])ccc1Cl` gave a displacement of -10.3%. `O=C(Oc1ccc(Cl)cc1)c1cccc(S(=O)(=O)N2CCOCC2)c1` gave a displacement of -8.4%. In the case of `CCCC(=O)Nc1ccc2nn(-c3ccc(F)cc3)nc2c1`, the displacement is reported as 0.6%. `COC(=O)C1=C(C)NC2=C(C(=O)CC(C)(C)C2)C1c1ccc(OC)cc1OC` (stereo unspecified) gave a displacement of 11.9%. In the case of `COc1ccc(/C=C2/SC(=O)NC2=O)c(OC)c1`, the displacement is reported as 4.9%. In the case of `COc1cc2ccccc2cc1C(=O)Nc1cccc(-c2nc3cc(C)cc(C)c3o2)c1C`, the displacement is reported as 26.5%. For `CCOc1ccc2noc3c2c1C(=O)c1ccccc1-3`, the displacement was 123%. `O=C(O)CCCCCN1C(=O)C(O)=C(C(=O)/C=C/c2ccccc2)C1c1ccccc1` (stereo unspecified) gave a displacement of 4.7%. `O=C1S/C(=C\c2ccc(-c3ccccc3[N+](=O)[O-])o2)C(=O)N1c1ccccc1` was tested, and the displacement was 47.7%. With `CCOC(=O)C1=C(C)N=c2s/c(=C\c3ccc(-c4ccccc4C(=O)O)o3)c(=O)n2C1c1cccc(OC)c1` (stereo unspecified) the displacement was -23.4%. Compound `COc1cc2c(cc1NCc1cccc([N+](=O)[O-])c1)oc1ccccc12` has a displacement of -6.6%. For `O=C(COc1ccc([N+](=O)[O-])cc1)NNC(=O)c1ccccc1Cl`, the displacement was 11.6%. For `COC(=O)CN1C(=O)/C(=C/c2cc(OC)ccc2OC)SC1=S`, the displacement was -14.6%. For `Cn1c(CNc2ccc(O)cc2)nc2ccccc21`, the displacement was 76.7%. `O=C(O/C(=C/c1nccn1Cc1ccc(Cl)cc1)c1ccccc1)c1ccccc1` was tested, and the displacement was -1.2%. `CCCCc1ccc(/C=C2/C(=O)ON=C2c2ccccc2)s1` was tested, and the displacement was 40.8%. `O=C/C(=C\Nc1ccc(S(=O)(=O)CCO)cc1)c1nc2cc(Cl)ccc2o1` was tested, and the displacement was 88.3%. For `CN(C)c1ccc(/C=c2\sc3nc4ccccc4n3c2=O)cc1`, the displacement was 107%. `COc1ccc(/C=C/C(=O)/C=C/c2ccc(N(C)C)cc2)cc1` was tested, and the displacement was -3%. Compound `CCOc1cc(/C=C2/SC(N)=NC2=O)ccc1OCc1ccc(F)cc1` has a displacement of -15.9%. `CC(C)(C)C1CCc2c(sc(NC(=O)c3ccccc3)c2C(N)=O)C1` (stereo unspecified) showed a displacement of 37%.

— PubChem BioAssay AID1240 (Sanford-Burnham Center for Chemical Genomics, 2008)
